tim23-1 inh = tim23-1 yeast growth inhibition; S. cerevisiae tim23-1 growth, BacTiter-Glo luminescence, 24 h; inhibition, % at 20 µM; 330,000 tested, 1.3% active; AID 463212;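 active = growth inhibition of the mutant yeast at or above 50%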;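 also: temperature-sensitive mutant grown at 25 °C; plate controls were DMSO-treated mutant yeast for no effect and medium wells lacking yeast for full effect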
NLRP3 yeast inh = blocks the NALP3 inflammasome reconstituted in yeast; Yeast reconstituted NLRP3/ASC/caspase-1, beta-gal luminescence, 24 h; inhibition, % at 10 µM; 330,000 tested, 0.39% active;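 active = inhibition of 50% or more; inactive = inhibition below 50%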;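 also: plate controls were induced DMSO wells for no effect and uninduced yeast grown without galactose for full effect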
V-ATPase pHluor = yeast V-ATPase proton transport regulation by pHLuorin; S. cerevisiae, pHLuorin cytosolic pH fluorescence; response, % at 10 µM; 350,000 tested, 0.37% active; AID 504577; in the data active = response mostly above about 7.3%, no sharp cut-off; inactive = mostly below about 5.4%; also: actives read high
TIM10 inh = growth inhibitors of TIM10 yeast strain; S. cerevisiae TIM10 strain growth, BacTiter-Glo luminescence, 24 h; AID 463195; inhibition, % at 10 µM; 330,000 tested, 1.4% active;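 active = inhibition of 40% or more at the single tested concentration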;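 also: wild-type TIM10 isogenic control strain grown at permissive 25 °C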
NALP1 yeast inh = NALP1 inhibition; inhibition, % at 10 µM; 280,000 tested, 0.61% active; AID 2071; S. cerevisiae NALP1/ASC/caspase-1 growth, X-gal OD620, 72 h; in the data active = inhibition mostly above about 24%, no sharp cut-off; inactive = mostly below about 32%
tim10-1 inh = inhibits growth of tim10-1 mutant yeast; 330,000 tested, 2.2% active; S. cerevisiae tim10-1 ts strain growth, BacTiter-Glo, 24 h; AID 463190; inhibition, % at 20 µM;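 active = inhibition of at least 40%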;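 also: mutant grown at 25 °C; 0% = DMSO wells with yeast and 100% = wells holding no yeast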
* = called active by the depositor; x = no result given. Rows were chosen to be rich in hits. Some 4.2% of all compounds tested hit in one or more screens of this group.

SMILES	tim23-1 inh	NLRP3 yeast inh	V-ATPase pHluor	TIM10 inh	NALP1 yeast inh	tim10-1 inh
Cc1ccccc1-n1c(C)nnc1SCC(=O)N(C)C1CCS(=O)(=O)C1 (configuration not stated)	2	17	15*	7	3	-5
COc1ccc(NC(=S)N(C(C)C)C2CCN(C(C)C)CC2)cc1Cl	-12	8	x	10	47*	2
Cc1nc(-c2ccc3c(c2)OCCCO3)cs1	5	17	-2	-9	42*	4
CCn1c(=O)c([N+](=O)[O-])c(NCCc2ccccc2)c2ccccc21	2	0	8.5*	10	26	-4
COc1ccc(OC)c(NC(=O)CN2CCc3ccccc3C2)c1	14	13	-3	-15	32	-1
NCCS	-4	45	-3	15	47*	6
OCC[C@@H]1C[C@H](O)[C@@H](O)[C@]2(CCCO2)O1	-1	25	0	-3	x	-16
O=C(C1CCC(=O)N(C2CC2)C1)N(CCO)Cc1ccccc1 (configuration not stated)	-5	10	3	-2	12	-1
S=c1nc(-c2ccc(Br)cc2)oc2c1CCCC2	3	3	-1	26	-9	35
COc1cccc(-c2noc(CCCC(=O)Nc3ccc(C(N)=O)cc3)n2)c1	-12	12	17*	1	23	2
Cc1cc(C(=O)N/N=C/c2ccc(N(C)C)o2)cs1	-7	6	2	-5	31*	-9
OCc1ccc(O)c2ncccc12	-7	-17	2	-1	8	-15
Cc1oc2cc(O)ccc2c(=O)c1Oc1ccc2ccccc2c1	42	18	2	20	32*	21
CCN(CC(=O)Nc1ccccc1C(F)(F)F)C(=O)C1CSC2(C)CCC(=O)N12 (configuration not stated)	14	13	-1	10	x	-3
Cc1ccc(CN2CCN(Cc3cn[nH]c3-c3cccc(F)c3)CC2CCO)o1 (configuration not stated)	4	3	4	5	18	11
COc1cccc(/C=N/NC(=O)c2ccoc2C)c1	16	16	1	15	36*	-10
CCC(=O)N(c1nnc(SCC(=O)c2ccc[nH]2)s1)C1CC1	5	19	18*	-8	x	-2
O=C(O)c1ccc(OCc2occc2C(=O)O)cc1	6	8	17*	-2	-5	16
CCN(CC(=O)NCc1cccs1)c1ccc(S(=O)(=O)N2CCN(C)CC2)cn1	4	17	1	-18	39*	2
Cc1cc(NS(=O)(=O)c2ccc(NC(=O)NC3CCCCC3)cc2)no1	-3	-1	-2	-11	22	11
CCOC(=O)Cc1nnc(Nc2ccc(C(=O)NC)cc2)c2ccccc12	-4	22	1	9	2	13
CN(c1ccc(OCC(=O)Nc2ccc3[nH]c(=O)[nH]c3c2)cc1)S(=O)(=O)c1ccc(Cl)cc1	5	-6	-2	1	42*	12
C1=CCN(Cc2ccccc2)C1	-13	20	-3	3	5	-3
Cc1ccccc1CSCCNC(=O)c1ccccc1	9	31	3	-14	39	18
CCN(CC(=O)NCc1ccc(Cl)cc1)C(=O)c1ccc(S(=O)(=O)N(C)C)cc1	8	-2	-1	8	-9	7
SMILES	tim23-1 inh	NLRP3 yeast inh	V-ATPase pHluor	TIM10 inh	NALP1 yeast inh	tim10-1 inh
COCCCC1CCN(Cc2cn[nH]c2-c2cc(OC)c(OC)c(OC)c2)CC1	0	-10	-4	-16	26*	-11
CCOc1ccc(NC(=S)Nc2ccc(OCc3ccccc3)cc2)cc1	3	25	-2	5	-7	10
Cc1cc(C)c(S(C)(=O)=O)c(Oc2ccc(C(C)(C)C)cc2)n1	29	16	0	12	30*	25
O=C(Cc1cccc2ccccc12)Nc1c(F)cccc1F	-4	43	-1	7	-4	-21
CCCc1cc(=O)[nH]c(SCCOc2ccc(OCC)cc2)n1	19	20	-5	3	44*	17
CC1(C)CC(=O)C2=C(C1)OC1=C(C2)C(=O)CC(C)(C)C1	17	6	146*	12	-4	23
N=c1c2c(ncn1Cc1ccco1)Oc1c(ccc3ccccc13)C2c1ccccc1 (configuration not stated)	26	21	0	18	63*	-9
CC(Cc1ccccc1)NC(=O)c1cc([N+](=O)[O-])ccc1Cl (configuration not stated)	14	17	2	-16	36*	3
O=C(Cn1cc(Cl)c([N+](=O)[O-])n1)NCCC1=CCCCC1	10	30	-3	-3	3	24
CC(Sc1nc(NCc2ccccc2)nc(N(C)C)n1)C(=O)Nc1ccccc1 (configuration not stated)	36	12	0	30	-1	34
CCC(C)c1ccccc1N1CC(C(=O)NCCCn2nc(C)cc2C)CC1=O (configuration not stated)	13	16	-4	5	x	6
CCC(C)c1ccc(NC(=O)NCc2cccnc2)cc1 (configuration not stated)	24	-10	2	21	28	36
Cc1ccc(C(=O)Nc2sc3c(c2C(=O)O)CCCC3)o1	12	1	1	24	-3	-2
COc1ccc(CCNC(=O)C2CCCN(c3ncccn3)C2)cc1 (configuration not stated)	0	21	1	-5	4	11
COc1cccc(Cn2nnc(C(=O)Nc3cc(Cl)ccc3OC)c2N)c1	24	4	-2	15	40*	11
CC1(C)NC(=O)N(CCSc2ccc(Cl)cc2)C1=O	-6	20	4	-8	30*	23
COC(=O)c1c(C)oc(C)c(C(=O)OC)c1=O	-8	8	3	-17	22*	-18
O=C(c1cc2ccccn2n1)N1CCN(Cc2ccccc2)CC1	-2	27	-1	-18	34*	-8
CS(=O)(=O)c1ccc2nc(NC(=O)c3cc4ccccc4o3)sc2c1	3	9	0	17	-15	-1
Cc1nc2c(Br)c3nc(C(F)(F)F)[nH]c3c(Br)c2[nH]1	19	7	-1	8	48*	11
CCCC(=O)Nc1nc2ccc(C(=O)OCC)cc2s1	22	9	-3	10	34	21
O=C(Nc1cccc2ccccc12)c1ccc([N+](=O)[O-])s1	-73	11	0	-21	42	36
O=c1c(-c2ccco2)[n+]([O-])c2ccccc2n1OCc1ccccc1	26	14	6	27	37*	34

High-throughput results (PubChem)
